Reference: PubChem BioAssay (NCATS)
Inconclusive results are not listed. Activity calls are given as the source filed them. Calls follow the shape of the dose curve; as a rule, active = well fitted inhibition curve with a large enough effect; inconclusive = small, poorly fitted or top-dose-only effect; inactive = no such curve, though single readings can be large or run the other way.

Key:
[1] = target: Muscarinic acetylcholine receptor M1 (Rattus norvegicus) (UniProt P08482); assay: qHTS Assay for Antagonists of Acetylcholine Muscarinic M1 Receptor: Kinetic Measurement of Intracellular Calcium Response (AID 943); conditions: M1-expressing cells, kinetic intracellular calcium fluorescence; series mostly up to 35.3 µM;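 also: Fluo-4 calcium signal as peak divided by basal fluorescence over 4 min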
Chain of Muscarinic acetylcholine receptor M1 (Rattus norvegicus) (P08482 whole entry, looked up): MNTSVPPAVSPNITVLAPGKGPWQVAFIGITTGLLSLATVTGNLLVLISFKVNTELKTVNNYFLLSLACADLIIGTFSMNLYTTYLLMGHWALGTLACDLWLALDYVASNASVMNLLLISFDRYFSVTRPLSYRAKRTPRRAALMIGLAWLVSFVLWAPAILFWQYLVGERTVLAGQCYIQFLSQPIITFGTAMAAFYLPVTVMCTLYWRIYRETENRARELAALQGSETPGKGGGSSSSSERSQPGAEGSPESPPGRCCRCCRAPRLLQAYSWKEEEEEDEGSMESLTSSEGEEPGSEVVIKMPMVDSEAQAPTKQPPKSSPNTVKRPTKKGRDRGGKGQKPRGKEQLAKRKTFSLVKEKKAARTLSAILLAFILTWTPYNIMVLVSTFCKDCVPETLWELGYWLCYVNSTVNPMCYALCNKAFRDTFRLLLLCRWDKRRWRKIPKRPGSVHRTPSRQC
How it was run: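 Read-out: peak over basal Fluo-4 fluorescence, kinetic at 1 Hz for 4 min after EC80 carbachol (100 nM final). Rat M1-CHO cells, dye loaded 1 h at 37C, compound added 10 min before agonist.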

[2] = target: Muscarinic acetylcholine receptor M1 (Rattus norvegicus) (UniProt P08482); assay: qHTS Assay for Antagonists of Acetylcholine Muscarinic M1 Receptor: Measurement of IP-One Response (AID 944); conditions: CHO-M1 cells, IP-One HTRF, antagonist mode; series mostly up to 46.1 µM
How it was run: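 Read-out: HTRF competition between d2-IP1 and Eu-cryptate anti-IP1 antibody, emission 620 and 665 nm. Stimulus was carbachol, EC80 (200 nM), for 30 min in M1-CHO cells (rat receptor), after 10 min compound pre-treatment.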
Also: nearly all actives have a fitted effect of over 75% in size.

Which outcome [1] does the source give for CN=C(NC#N)Nc1ccc(C2=NNC(=O)C[C@@H]2C)cc1 here?
Its outcome is “inactive”.

And the outcome [2]?
The outcome was “inactive”.
